Laboratory results as given in the supplement of paper PMC3334620.
In all, about 33,000 sequences were measured (“E-score (-0.5 to 0.5)”: median about -0.0014, highest 2% from about 0.25 on). Many of the other results were omitted from the sample, so the highest values are more common in it than they were.

Each sequence was assayed against T1, Cad1 (UniProt P24813) (assay: PBM E-score (8-mer binding enrichment) (E-score (-0.5 to 0.5)); higher = stronger / more preferred TF binding). Details: protein concentration: 100 nM; construct: GST-full length.
T1 sequence: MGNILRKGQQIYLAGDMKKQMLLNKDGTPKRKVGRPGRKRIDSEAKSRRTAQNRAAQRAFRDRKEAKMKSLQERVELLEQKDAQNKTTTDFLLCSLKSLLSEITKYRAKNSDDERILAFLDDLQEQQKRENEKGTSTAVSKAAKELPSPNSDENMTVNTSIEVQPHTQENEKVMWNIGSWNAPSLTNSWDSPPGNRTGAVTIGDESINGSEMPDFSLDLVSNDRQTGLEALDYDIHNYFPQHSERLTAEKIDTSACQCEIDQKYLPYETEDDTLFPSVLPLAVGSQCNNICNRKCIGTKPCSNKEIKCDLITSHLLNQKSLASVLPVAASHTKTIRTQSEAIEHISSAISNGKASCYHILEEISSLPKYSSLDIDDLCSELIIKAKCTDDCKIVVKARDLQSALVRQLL
Experimental: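 Universal 'all 10-mer' protein binding microarrays (Agilent AMADID 015681) probed with GST-tagged S. cerevisiae TFs (full-length or DBD) made by in vitro transcription/translation (PURExpress), about 100-200 nM. Bound TF was detected with fluorescent anti-GST. Each ungapped 8-mer (which stands for itself and its reverse complement) is scored by the PBM enrichment score (E-score), a modified Wilcoxon-Mann-Whitney statistic from -0.5 to +0.5, computed with the Universal PBM Analysis Suite. Scale: above 0.35 generally sequence-specific binding.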

Sequence	PBM E-score
AGATTACT	0.184
CGTGCGAA	0.036
GTTAGTCA	0.266
AATTACTC	0.239
CCCACCCC	0.0432
ACAAACAA	0.176
ACCCGCGT	-0.00317
ACAAGAAT	0.00675
CATGTGCG	0.173
CTCATTCA	0.0583
GAGGTTCA	0.0769
ACAGCCAA	0.0312
AGAAAAGA	-0.0414
CTGGCCAC	0.00652
GACCACGA	0.0423
ATACTTCA	-0.0179
CTGCTTAC	0.276
GATTAATC	0.355
ATTTGATG	0.148
AGAGCGTG	-0.0848
GGGTCGTA	-0.236
GACTCTAA	-0.118

Sequence	PBM E-score
CTGCGCGA	0.13
TATAGGAA	0.127
AAGTAATG	0.0383
ATTAGTTA	0.362
CTTTGTCC	0.058
ATGAACGC	0.252
CAACCGTG	0.00095
AATCCGGC	0.104
CGCATGTC	0.0303
CATAATGA	0.0454
ACGTAATG	0.147
AGTCAAGA	0.121
CGAATCGA	0.325
GATAATAA	0.0805
CTTTGCAA	0.0374
ATATTATC	0.096
TCCTGACA	0.125
ACTGGGAA	-0.0452
GGCTGATA	-0.0873
TTAAACAA	-0.157
CAGATCGC	-0.038
CCAGTTTC	-0.155

Sequence	PBM E-score
AAACGAAA	0.287
CGTAACTA	-0.001
ATAAGCGC	0.139
CCGGGTAG	0.00529
AGCCTACC	-0.282
AACAGCGC	0.0746
AGGCTACT	-0.196
CCTTATCA	0.257
ATAATACC	0.215
GGTTTCAC	0.00803
CGACCTAC	-0.126
CCGTATTC	-0.0178
CCATCATA	-0.27
CTTGTTAA	-0.0916
CATATATA	0.164
ATAAGAAC	0.205
GCTGAGCC	-0.119
GGTCGCGA	0.273
CTCGCGGA	-0.155
ACGTAGGG	-0.284
TCATTCAA	0.13
TACCGCGA	0.172

Sequence	PBM E-score
CAGCATAA	0.169
CAGTAATA	0.249
ATTCATCA	0.132
CGCGATTC	0.268
ACTCGACG	0.0798
ATAATACA	0.263
CCCTAGGC	-0.079
AATACACA	0.144
AGAGACGG	0.0418
CTGAGGCC	-0.0469
GACGAAAA	0.297
TCGAAACA	0.251
CGCGATGC	-0.0576
CGAAAAGC	-0.143
GATTATAA	0.29
CCATTCTC	-0.114
TATAATAA	0.278
GCTCGCGA	0.3
TATCAACA	0.0364
GATATTCC	0.0127
